# Reference: PubChem BioAssay AID651814 (National Center for Advancing Translational Sciences (NCATS), 2012)
# In all, about 2,100 compounds went through this assay and about 590 (28%) were called active. Roughly 42% stayed inconclusive and do not appear here. Some of the results follow. Unmarked numbers belong to inactive results. Calls follow the shape of the dose curve; as a rule, active = well fitted inhibition curve with a large enough effect; inconclusive = small, poorly fitted or top-dose-only effect; inactive = flat fitted curve, though single readings scatter.
# Molecular target: DNA dC->dU-editing enzyme APOBEC-3F (Homo sapiens) (UniProt Q8IUX4)
# Sequence (Q8IUX4 whole entry, looked up): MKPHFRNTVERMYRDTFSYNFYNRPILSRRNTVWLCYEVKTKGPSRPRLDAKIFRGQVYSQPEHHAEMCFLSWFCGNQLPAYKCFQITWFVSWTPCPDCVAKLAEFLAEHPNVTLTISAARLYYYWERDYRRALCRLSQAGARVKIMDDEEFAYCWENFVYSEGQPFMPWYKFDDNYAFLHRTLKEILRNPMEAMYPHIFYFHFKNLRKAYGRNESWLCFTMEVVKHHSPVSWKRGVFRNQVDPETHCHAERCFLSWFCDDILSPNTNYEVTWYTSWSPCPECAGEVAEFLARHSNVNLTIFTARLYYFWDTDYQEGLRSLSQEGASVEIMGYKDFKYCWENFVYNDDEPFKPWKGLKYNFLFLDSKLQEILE
# Test: qHTS for inhibitors of Vif-A3F interactions: Cherry picks; also: nearly all actives have a fitted effect of over 70% in size;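 as to max response: % of control where 0% means no effect; active compounds raise eYFP fluorescence by blocking Vif-driven A3F loss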
# Settings: HeLa A3F-eYFP + Vif (tagged APOBEC3F with the HIV-1 protein that degrades it), eYFP fluorescence, 24 h
# Excerpt: The recent discovery and characterization of host restriction factors, which provide a potent defense to invading retroviruses, has provided new targets for antiviral drug development. APOBEC3G (A3G) and APOBEC3F (A3F) are potent cytidine deaminases that block HIV-1 replication; HIV-1 expresses the Vif protein, which counteracts A3G and A3F by binding to them and inducing their proteasomal degradation. The Vif-A3G and Vif-A3F interactions provide two potential targets for development of small molecules which can interfere with the ability of Vif to degrade A3G or A3F. […] To identify inhibitors that can interfere with Vif mediated degradation of A3G and A3F, we have developed Hela cell lines that stably express A3G or A3F tagged with eYFP at the C-terminal end (A3G-eYFP or A3F-eYFP, respectively) and Vif. In the absence of an inhibitor, Vif induces degradation of A3G-eYFP and A3F-eYFP, and the cells are not fluorescent. In the presence of an inhibitor, it is expected that Vif will be unable to degrade A3G-eYFP and/or A3F-eYFP, resulting in an increase in yellow fluorescence. In this assay, Vif A3F was screened against the cherry picks ordered from the MLSMR. NIH Chemical Genomics Center [NCGC] NIH Molecular Libraries Probe Centers Network [MLPCN] MLPCN Grant: MH093245 Assay Submitter (PI): Vinay Pathak, National Cancer Institute
# A3F-Vif cells were harvested from T225 flask and resuspended in phenol free OPTI-MEM medium with 5% FBS. Then 5 uL of 140,000 cells/mL resuspended cells was dispensed into each well of low base Aurora COC 1,536-well plates (black walled, clear bottom) using a Multidrop Combi dispenser. After overnight culture at 37 deg C with 5% CO2, a total of 23 nL of compounds at 5 selected concentrations from the NPC or positive control (2 mM stock of MG132) in DMSO was transferred to each well of the assay plate using a pintool (Kalypsys, San Diego, CA), and the plates were further incubated at 37 deg C with 5% CO2 for 24 hours. After that, the plates were measured on Acumen Explorer (TTP Lab Tech). The fluorescence was detected by 488 nm/Ex and […].
# Potency is read from the fitted curve at half-maximal effect.
Compound,max response,Potency
CC(=O)Oc1ccc(N2C(=O)c3cccc4c([N+](=O)[O-])ccc(c34)C2=O)cc1,-15.1%,
CCCCN(CCCC)c1ccc(/C=C/c2ccnc3ccccc23)cc1,,20.6 µM (active)
O=C1S/C(=C/c2ccc(N3CCOCC3)o2)C(=O)N1Cc1ccc(F)cc1,,2.8 µM (active)
COc1ccc2[nH]cc(/C=C/c3cc[n+](C)cc3)c2c1,,13 µM (active)
O=C(NCc1ccccc1)c1cccc2c1C(=O)c1ccc(/C=C/c3ccccc3)cc1S2(=O)=O,,16.4 µM (active)
Cc1cccc(C)c1Nc1nc2ccccc2nc1NS(=O)(=O)c1ccccc1,-12.4%,
Cc1ccc(-c2cc(C(=O)N/N=C/C(Br)=C/c3ccccc3)n[nH]2)o1,-23.7%,
Nc1ccc(/C=C/c2cc(Cl)nc3ccccc23)cc1,,18.4 µM (active)
Cc1ccc(/C=C/c2ccc(N(C)C)cc2)[n+](C)c1,,8.86 µM (active)
Cc1ccc(C2=NN(C(=O)c3cccs3)C(c3ccccc3O)C2)cc1 (centres undefined),-0.929%,
COC(=O)c1cc(Nc2nc3ccccc3nc2NS(=O)(=O)c2ccc(C)cc2)ccc1Cl,-5.41%,
CCOc1ccc(Cn2c3ccc(OC)cc3c3nc4ccccc4nc32)cc1,,8.2 µM (active)
COc1ccc(/C=C2\C(=O)NC(=S)N2C(=O)c2ccc(F)cc2)cc1,,13 µM (active)
Cc1ccc(N=C2NC(=O)CC(C(=O)Nc3ccc4c(c3)OCO4)S2)cc1 (centres undefined),-22.7%,
NC(=S)N/N=C\c1ccc(-c2cccc(Cl)c2Cl)o1,-18.7%,
COc1cccc(/C(O)=C/c2nc3ccc(C(=O)NCCc4cccc(C)c4)cc3[nH]c2=O)c1,,11.6 µM (active)
CCOC(=O)c1cc(-c2ccccc2C)n(CC2CC(c3ccc(OC)cc3)=NO2)n1 (centres undefined),6%,
CCOC(=O)N1CCC(Nc2nc3ccccc3nc2NS(=O)(=O)c2ccc(Cl)cc2)CC1,-1.97%,
C/C(=N\NC(=O)C(C)n1nc(C)c([N+](=O)[O-])c1C)c1ccccc1O (centres undefined),0.94%,
CSc1nc(Sc2ccccc2Cl)c2ccccc2n1,-25.9%,

Compound,max response,Potency
c1ccc(N=NC2=NN(c3ccccc3)CS2)cc1,0.337%,
Cc1nn(-c2ccc(F)cc2)c(Cl)c1/C=C1\C(=O)Nc2ccccc21,-19.4%,
CC(=O)c1cccc(NC(=O)/C=C/c2ccc([N+](=O)[O-])s2)c1,,5.17 µM (active)
Cc1nc2ccc(NC(=O)c3cc(S(=O)(=O)N(C)c4ccccc4)ccc3Cl)cc2s1,-11.3%,
Cc1cc(C)n(S(=O)(=O)/C=C/c2ccccc2)n1,-7.92%,
CCc1cccc2cc3c(N)c(C(=O)Nc4ccc(S(=O)(=O)N5CCCC5)cc4)sc3nc12,,2.8 µM (active)
COC1=C(OC)C(=O)C(Sc2ccc3ccccc3c2)=CC1=O,-9.94%,
COc1ccc(C(=O)Nc2cc(C(C)=O)c(/C=C/N(C)C)oc2=O)cc1,,11.2 µM (active)
O=C(CSc1nc2ccccc2s1)c1cc2ccccc2o1,-2.01%,
COc1ccccc1-c1cc(C(=O)NN)[nH]n1,7.62%,
O=C1/C(=C\c2cc([N+](=O)[O-])ccc2O)SC(=S)N1Cc1ccc(Cl)cc1,,20.6 µM (active)
Cc1ccc(C(=O)NCCn2c(N)c(C#N)c3nc4ccccc4nc32)cc1,,23.1 µM (active)
Cc1noc(C)c1C(=O)OCC(=O)Nc1ccccc1SCC#N,-24.1%,
COc1ccc(S(=O)(=O)N2CCN(C(=O)c3ccc([N+](=O)[O-])o3)CC2)cc1,-3.97%,
Fc1cccc(F)c1/C=N/NC(=S)Nc1cccnc1,-0.429%,
COc1cc(C(=O)N/N=C/C2CC=CCC2)cc(OC)c1OC (centres undefined),-15.3%,
CN(Cc1cnn(Cc2ccccc2)c1)C(=O)c1cccc(S(=O)(=O)N2CCOCC2)c1,-22%,
Nc1c(C(=O)Nc2ccc(S(=O)(=O)N3CCCC3)cc2)sc2nc3ccc(OC(F)(F)F)cc3cc12,,20.6 µM (active)
CCOC1=C2CN(S(=O)(=O)c3ccc(C)cc3)[C@H](c3cccc4ccccc34)C[C@H]2C(C#N)(C#N)C(C#N)(C#N)C1,-5.21%,
O=C(Nc1ccc(N2CCOCC2)cc1)c1cccc2ccccc12,-29.2%,

Compound,max response,Potency
Cc1ccc2nc(/C(C#N)=C/c3ccc(-c4ccc(C(=O)OC(C)C)cc4)o3)[nH]c2c1,,2.06 µM (active)
CN(C)c1ccc(/C=C/c2ccnc3ccc(I)cc23)cc1,,8.2 µM (active)
COc1ccc2cc(-c3nc(Cl)c4c5c(sc4n3)CC(C)CC5)c(=O)oc2c1 (centres undefined),,5.8 µM (active)
Cc1ccc(-c2csc(NC3OC(=O)c4ccccc43)n2)cc1 (centres undefined),,14 µM (active)
CC(NC(=O)/C(C#N)=C/c1ccc([N+](=O)[O-])o1)c1ccccc1 (centres undefined),,7.31 µM (active)
Cc1ccc(-c2nc(-c3cc4cccc(OCc5cccc(F)c5)c4oc3=O)no2)cc1,,18.4 µM (active)
C=CCN1C(=O)/C(=C2/Sc3ccc(OC)cc3N2CC)SC1=S,,9.2 µM (active)
Cc1cc(C(F)(F)F)c(C#N)c(SCC(=O)Nc2nc3ccccc3s2)n1,,20.6 µM (active)
CCSc1nnc(-c2sc3nnc(-c4ccccc4)c(-c4ccccc4)c3c2N)o1,,16.4 µM (active)
CCCCCCNc1ccc(/C=C/c2ccnc3ccccc23)cc1,,18.4 µM (active)
Cc1cnc(NC(=O)CC(C)c2ccccc2)s1 (centres undefined),-26.1%,
O=c1[nH]cnc2n[nH]nc12,,2.31 µM (active)
COc1ccc(-n2c(O)c(/C=N/NS(=O)(=O)c3cc(C)ccc3C)c3ccccc3c2=O)cc1OC,,14.6 µM (active)
COc1ccc(-n2c(O)c(/C=N/NS(=O)(=O)c3cccc([N+](=O)[O-])c3)c3ccccc3c2=O)cc1OC,,17.7 µM (active)
O=C1c2cccc3c(N4CCCCC4)ccc(c23)C(=O)N1CCO,,15.8 µM (active)
Cc1ccc2[nH]c3c(c2c1)CCCC3NC(=O)CCl (centres undefined),-15.6%,
C[C@]12CCC[C@H](O1)c1c(cc3c(c1O)C(=O)c1c(O)cc(O)cc1C3=O)O2,,14.6 µM (active)
Cc1sc2nc(SCC(=O)N3CCOCC3)[nH]c(=O)c2c1-c1ccccc1,-2.85%,
Cn1ccnc1Sc1nc2ccccc2nc1NS(=O)(=O)c1ccccc1,-9.48%,
